E-sel TNF inh = blocks E-selectin expression induced by TNF alpha; HUVEC TNFa-induced E-selectin immunofluorescence, high content; inhibition, % at 2 µM; 120,000 tested, 0.71% active; AID 1246;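 active = inhibition above the batch mean plus 3 SD, and confirmed as a hit on visual image review, cut at about 43% in these data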
TNFa cytotox = toxic to HUVEC cells under TNF alpha stimulation. HUVEC TNFalpha-stimulated, Hoechst cell count, imaging. cell count reduction, % at 2 µM. 93,000 tested, 0.17% active. AID 848;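 active = cell count reduction exceeding the screen mean by over 5 SD, scaled to untreated wells per plate, cut at about 78% in these data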;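 note: cells counted after 24 h of TNF alpha exposure following the 1 h pretreatment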
VCAM1 TNFa inh = reduces TNF alpha induced VCAM1 expression in HUVEC; HUVEC TNFa-induced VCAM-1 immunofluorescence, high-content imaging; 95,000 tested, 0.48% active; AID 802; inhibition, % at 2 µM;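 active = inhibition above the batch mean plus 3 SD, with images confirmed as a hit by eye, cut at about 37% in these data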
cytoskel mod = alters cytoskeleton assembly in HUVEC cells. 91,000 tested, 0.18% active. inhibition, % at 2 µM. HUVEC TNFa F-actin phalloidin imaging, high content. AID 836;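 active = inhibition above the batch mean plus 3 SD and confirmed as a hit by visual image inspection, cut at about 30% in these data, passing the limit was not always enough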
A number is an active result; n = inactive; x = not tested or not shown. Sampled rows, rich in hits. Any-hit rate of the full collection: about 1%.

SMILES	E-sel TNF inh	TNFa cytotox	VCAM1 TNFa inh	cytoskel mod
O=C(Nc1nc(-c2ccccc2)c(-c2ccccc2)s1)c1ccc(S(=O)(=O)N(CCCl)CCCl)cc1	59.6	x	x	x
CN1C2CCC1/C(=C/c1ccccn1)C(=O)/C2=C\c1ccccn1	96.4	x	x	x
COc1ccc(C(=O)C2(C)N(O)C(C)C(c3cccs3)=[N+]2[O-])cc1 (stereo unspecified)	58.0	n	n	n
CCN1/C(=C\C=C\C2=[N+](CC)c3ccccc3C2(C)C)C(C)(C)c2ccccc21	n	n	88.0	n
CCOc1ccccc1N1C(=O)NC(=O)C(CCc2ccncc2)(CCc2ccncc2)C1=O	n	n	n	33.0
CC1(C)CC(=O)C(C=NCCN2CCN(C(=O)Cc3ccc(Cl)cc3)CC2)=C(O)C1	n	n	n	n
Cc1ccc(N2C(=O)NC(=O)C3(Cc4ccccc4N4CCN(c5ccccc5)CC43)C2=O)cc1 (stereo unspecified)	n	n	n	n
CC(N)Cc1c[nH]c2ccc(Cl)cc12 (stereo unspecified)	n	n	38.9	n
Cc1cc(C(=O)CS(=O)c2ccc(F)cc2)cc(C)c1OC(=O)N(C)C (stereo unspecified)	n	x	x	x
CCCC(=O)NC(Oc1ccccc1Cl)C(Cl)(Cl)Cl (stereo unspecified)	n	n	n	n
CN(C)P1(N(C)C)=NC(C(F)(F)F)=NC(C(F)(F)F)=N1	n	x	x	x
O=C(COc1ccccc1)N1CCN(CC(O)COc2ccccc2)CC1 (stereo unspecified)	x	n	n	34.7
CN1C(=O)/C(=C/c2cccn2-c2ccc3ccccc3c2)C(=O)NC1=S	79.0	n	n	n
Cc1ccccc1-n1c(C)nc2sccc2c1=O	n	n	n	n
CCN1CCC2(CCNC2)C1 (stereo unspecified)	97.9	n	n	n
COC(=O)C[C@]1(C(=O)OC)CN(C#N)N(c2ccc(Cl)cc2)C12c1ccccc1-c1ccccc12	88.5	x	100.0	n
O=C(Cc1ccccc1)Oc1ccccc1N1C(=O)CCC1=O	n	n	n	n
CCN1CCN(Cc2ccc(C)cc2C)CC1	n	x	x	x
Cc1oc(-c2cccs2)nc1CSCC(=O)N1CCC2(CC1)OCCO2	67.5	n	n	n
CCN1CCN(Cc2ccccc2C)CC1	95.1	x	x	x
Cc1ccccc1C(O)(Cc1ccccc1)C1CN2CCC1CC2 (stereo unspecified)	n	n	n	n
CN1C2CCC1CC(=NO)C2	n	x	x	x
CC(=O)NC1CC2CCCC(C1)N2 (stereo unspecified)	n	n	n	67.2
CCN1CCN(Cc2cc(Br)cc(OC)c2O)CC1	n	n	n	n
O=C1NC(=O)N(CCC2=CCCCC2)C(=O)/C1=C\c1cccs1	n	x	x	x
CCN1CCN(Cc2ccc(C)cc2)CC1	95.3	x	x	x
Cn1cccc1/C=C1/C(=O)NC(=O)N(Cc2ccccc2)C1=O	61.4	x	x	x
CCN(CC)P(=O)(NC(=O)c1cccn1C)N(CC)CC	n	x	x	x
CC1CCC(C(=O)NC(C(=O)N2CCC3(CC2)OCCO3)C(C)C)CC1 (stereo unspecified)	n	n	n	n
CCN1CCC2(CC1)NC(CO)(CO)CO2	n	n	n	n

Assay outcomes as filed in PubChem BioAssay.
